Results on eight compounds are retold here after PubChem BioAssay (NCI).

Some test systems named below: NCI-H23 lung; NCI-H322M lung; HOP-62 NSCLC; NCI-H460 lung; HOP-92 NSCLC; NCI-H522 lung; A549/ATCC NSCLC; 786-0 renal; COLO 205 colon; DU-145 prostate; K-562 leukemia; MALME-3M melanoma; MDA-MB-231 breast; RXF 393 renal; SF-268 CNS; SF-295 CNS; SF-539 CNS; UACC-257 melanoma; M14 melanoma.
Common to all, as to assay: NCI-60 one-dose screen, 48 h (100 = growth as untreated, 0 = no growth, -100 = all killed)
Common to all, as to details: 10 µM unless noted

The panel holds about 83,000 compounds, 20% with a hit somewhere; the sample as a whole holds those more often.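 Interpretation: 100, growth as untreated; towards 0, rising growth inhibition; 0, no net growth; 0 to -100, cell death. Compounds scoring below 10 were considered active.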 Unmarked numbers belong to inactive results. Active and inactive are the calls of the source.

As to `CN1CCN(Cc2ccc(NC(=O)c3cncc(C#Cc4c(N)ncc5ccccc45)c3)cc2C(F)(F)F)CC1`, the growth in the assay on NCI-H23 lung is -59.1% (active); in the assay with NCI-H322M lung, -37% (active); with HOP-62 NSCLC it was -83.7% (active); in the assay with NCI-H460 lung it was -71.5% (active); with HOP-92 NSCLC it was -59.2% (active); in the assay with NCI-H522 lung, -83.9% (active). Moreover, the growth in the assay on A549/ATCC NSCLC was -87.7% (active); with 786-0 renal it was -80.8% (active); with COLO 205 colon, -90.4% (active); in the assay on DU-145 prostate, -95.6% (active); in the assay with K-562 leukemia, -37% (active); in the assay on MALME-3M melanoma it was -84.8% (active). The growth in the assay on MDA-MB-231 breast was -88.7% (active); in the assay with RXF 393 renal, -97% (active); in the assay with SF-268 CNS, -65.1% (active); in the assay on SF-295 CNS it was -59.9% (active); in the assay with SF-539 CNS, -97% (active); in the assay on UACC-257 melanoma it was -72.2% (active). Besides, the growth with M14 melanoma was -73.9% (active).
For the compound `C#Cc1cccc(Nc2ncnc3ccc(-c4cnc(Cl)c(NS(C)(=O)=O)c4)cc23)c1`, the growth in the assay on NCI-H23 lung is -5.52% (active); with NCI-H322M lung, -42.3% (active); in the assay with HOP-62 NSCLC, 3.57% (active); with NCI-H460 lung it was 6.42% (active); in the assay on HOP-92 NSCLC, -17.1% (active); with NCI-H522 lung it was -22.8% (active). Moreover, the growth in the assay on A549/ATCC NSCLC was -28.5% (active); with 786-0 renal it was -14.6% (active); with COLO 205 colon, -69.2% (active); with DU-145 prostate it was 2.5% (active); in the assay on K-562 leukemia, 11.2%; in the assay with MALME-3M melanoma it was -35.5% (active). Further, the growth was -6.68% (active) in the assay on MDA-MB-231 breast; -54.9% (active) in the assay with RXF 393 renal; -30.1% (active) in the assay with SF-268 CNS; -31.9% (active) with SF-295 CNS; -38.4% (active) with SF-539 CNS; -9.67% (active) in the assay on UACC-257 melanoma. In the assay on M14 melanoma, the growth is -26.7% (active).
In the case of `Cc1ccc2nc(/C=C/c3ccc(N(C)C)cc3)cc(C)c2c1`, the growth in the assay with NCI-H23 lung is 42.1%; in the assay with NCI-H322M lung, 70.9%; with HOP-62 NSCLC it was 32.4%; in the assay on NCI-H460 lung, 15.1%; with HOP-92 NSCLC, 25.7%; in the assay with NCI-H522 lung, 25.1%. The growth in the assay on A549/ATCC NSCLC is 52.3%; in the assay with 786-0 renal, 35.1%; with COLO 205 colon, 23.5%; with DU-145 prostate, 47.2%; in the assay on K-562 leukemia, 19.8%; with MALME-3M melanoma, 39.8%. Also, the growth in the assay with MDA-MB-231 breast is 38.4%; in the assay on RXF 393 renal, 29.4%; with SF-268 CNS, 37.3%; in the assay with SF-295 CNS, 12.5%; with SF-539 CNS, 9.33% (active); in the assay with UACC-257 melanoma it was 62.1%. Besides, the growth in the assay with M14 melanoma was 13.2%.
`O=c1c2cccc3c(N4CCOCC4)ccc(c32)c2nc3ccccc3n12`: the growth in the assay with NCI-H23 lung is 76.9%; with NCI-H322M lung it was 89.1%; in the assay on HOP-62 NSCLC it was 86.4%; in the assay on NCI-H460 lung it was 88.4%; in the assay with HOP-92 NSCLC it was 59.2%; with NCI-H522 lung it was 80.5%. Besides, the growth in the assay on A549/ATCC NSCLC was 92.7%; in the assay with 786-0 renal, 97.5%; in the assay on COLO 205 colon, 87.6%; in the assay on DU-145 prostate, 109%; with K-562 leukemia, 80%; in the assay on MALME-3M melanoma it was 97.7%. In addition, the growth is 82% with MDA-MB-231 breast; 131% in the assay on RXF 393 renal; 109% in the assay with SF-268 CNS; 86.3% in the assay with SF-295 CNS; 90.5% in the assay on SF-539 CNS; 96.2% with UACC-257 melanoma. Also, the growth in the assay on M14 melanoma is 104%.
On to `Cc1c(CC(=O)Nc2ccccc2)nnn1-c1ccccc1`, for which the growth is 100% in the assay on NCI-H23 lung; 105% in the assay on NCI-H322M lung; 108% in the assay with HOP-62 NSCLC; 106% with NCI-H460 lung; 108% in the assay with HOP-92 NSCLC; 93.4% in the assay with NCI-H522 lung. Moreover, the growth is 107% with A549/ATCC NSCLC; 107% in the assay with 786-0 renal; 112% in the assay on COLO 205 colon; 115% in the assay on DU-145 prostate; 101% with K-562 leukemia; 106% with MALME-3M melanoma. Further, the growth in the assay on MDA-MB-231 breast is 118%; in the assay on RXF 393 renal, 120%; in the assay on SF-268 CNS, 104%; in the assay with SF-295 CNS, 109%; with SF-539 CNS, 100%; with UACC-257 melanoma it was 104%. The growth in the assay with M14 melanoma is 108%.
For `Nc1ncc(-c2ccc3ncnc(N4CCc5ccc(Cl)cc54)c3c2)cn1`, the growth in the assay on NCI-H23 lung was 12.4%; with NCI-H322M lung, -15.4% (active); with HOP-62 NSCLC, -11.9% (active); in the assay on NCI-H460 lung it was 4.03% (active); in the assay with HOP-92 NSCLC, -34.5% (active); in the assay with NCI-H522 lung, -15.7% (active). The growth with A549/ATCC NSCLC is 0.08% (active); with 786-0 renal it was -0.891% (active); in the assay on COLO 205 colon it was -25.8% (active); with DU-145 prostate, 10%; in the assay with K-562 leukemia it was 10.5%; with MALME-3M melanoma it was -17.4% (active). In addition, the growth in the assay on MDA-MB-231 breast was -3.01% (active); in the assay with RXF 393 renal, -29.4% (active); with SF-268 CNS, 11.2%; in the assay on SF-295 CNS, -7.57% (active); in the assay on SF-539 CNS it was -68.8% (active); in the assay on UACC-257 melanoma, 8.1% (active). The growth with M14 melanoma was 8.74% (active).
As to `CN(C)CCOc1ccc(/C(=C(/CCCCCCCCCC[P+](c2ccccc2)(c2ccccc2)c2ccccc2)c2ccccc2)c2ccccc2)cc1`, the growth was -83.2% (active) with NCI-H23 lung; -96.6% (active) with NCI-H322M lung; -66% (active) in the assay on HOP-62 NSCLC; -79.2% (active) in the assay with NCI-H460 lung; -84.3% (active) with HOP-92 NSCLC; -75.1% (active) in the assay with NCI-H522 lung. The growth was -64.3% (active) with A549/ATCC NSCLC; -76.6% (active) with 786-0 renal; -64% (active) in the assay with COLO 205 colon; -94.1% (active) in the assay on DU-145 prostate; -39.3% (active) with K-562 leukemia; -82.2% (active) in the assay on MALME-3M melanoma. For the same compound, the growth in the assay with MDA-MB-231 breast is -83.4% (active); in the assay with RXF 393 renal, -73.8% (active); with SF-268 CNS it was -72.1% (active); with SF-295 CNS, -88.6% (active); with SF-539 CNS, -88.9% (active); with UACC-257 melanoma, -77.4% (active). Also, the growth in the assay with M14 melanoma is -79.6% (active).
Take `O=C(/C=C/c1ccco1)Nc1ncc(Cc2ccc(F)cc2)s1`: the growth is 23.4% with NCI-H23 lung; 47.2% with NCI-H322M lung; 25.8% in the assay on HOP-62 NSCLC; 6.54% (active) in the assay with NCI-H460 lung; 90.5% with HOP-92 NSCLC; -2.92% (active) in the assay on NCI-H522 lung. In addition, the growth is 23.9% with A549/ATCC NSCLC; 38.4% in the assay on 786-0 renal; 4.77% (active) in the assay on COLO 205 colon; 19% in the assay with DU-145 prostate; 10.8% in the assay on K-562 leukemia; 59% in the assay with MALME-3M melanoma. Further, the growth in the assay with MDA-MB-231 breast is 45.5%; in the assay with RXF 393 renal it was 12.7%; in the assay on SF-268 CNS it was 54.9%; with SF-295 CNS, 11.7%; in the assay on SF-539 CNS, -21.3% (active); with UACC-257 melanoma, 45.2%. The growth in the assay on M14 melanoma is 16.7%.
